# Bioassay records as filed in PubChem BioAssay.
# PD-1 reversal: reversal of PD-1 mediated T-cell inhibition. AID 2316. primary human CD4 T cells, PD-L1 beads, CellTiter-Glo 96 h. 29,000 tested, under 10 active. activation, % (test concentration not listed); call rule not given here;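 also: 0% = median vehicle wells and 100% = positive control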
# NOMO-1 viab: STK33 inhibitor candidate reducing NOMO-1 cell viability. NOMO-1 AML viability, CellTiter-Glo luminescence, 72 h. inhibition, % (concentration not given with the values). 37,000 compounds, 7.5% hits; in the data active = inhibition above about 80%; inconclusive = no clear call, values can overlap the other calls
# ROS inducer: raises reactive oxygen species in U2OS cancer cells; U2OS ROS induction, H2DCF-DA fluorescence; ROS induction (% of piperlongumine), % at 10 µM; 46,000 compounds, 2% hits; in the data active = ROS induction above about 79%, passing the limit was not always enough; inconclusive = no clear call, values can overlap the other calls;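 also: 0% = DMSO vehicle median and 100% = reference compound median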
# * marks the source's active call; other numbers are inactive results; ? = inconclusive; / = not tested or not shown. Many of the other results were omitted from the sample, so hits are more common in it than they were.
SMILES,PD-1 reversal,NOMO-1 viab,ROS inducer
O=C(C1CCC(Cn2c(=S)[nH]c3ccccc3c2=O)CC1)N1CCN(c2ccc(Cl)cc2)CC1 (centres undefined),/,/,46
COc1ccc([N+](=O)[O-])cc1NC(=O)C1(c2ccc(OC)c(OC)c2)CCCCC1,-4,-5,149*
Cc1cc(NC(=O)c2ccc3nonc3c2)on1,/,/,11
CC(CC(N)=O)OC(=O)c1cc(Cl)cc(O)c1O (centres undefined),1,88*,-2
O=C(/C=C/c1ccccc1)NC(=S)Nc1ccc(C(F)(F)F)cc1,/,/,-5
CC(=O)Nc1cc(C(=O)NCCc2ccc(C)cc2)ccc1Sc1ccc(C)cc1,/,/,4
CCCNC(=O)[C@H]1O[C@@H]1C(=O)N[C@H](C(=O)N1CCC[C@H]1C(=O)OC)C(C)CC (some centres undefined),-49,141*,7
COc1ccc(NC(=O)Nc2ccc3c(c2)CC(=O)N([C@H](C)CO)C[C@H](C)[C@H](CN(C)S(=O)(=O)c2ccc(Cl)cc2)O3)cc1,/,122*,-6
O=C(CN1C(=O)CCc2ccccc21)NCc1ccccc1,/,/,-10
C=C1C(=O)OC2/C=C(\CO)C(OC(C)=O)C/C=C(/C)CC(OC(=O)/C(C)=C\CO)C12 (centres undefined),-6,121*,53
C[C@@H]1CN([C@H](C)CO)C(=O)Cc2cc(NC(=O)C3CC3)ccc2O[C@H]1CN(C)Cc1ccc(C(=O)Nc2ccccc2N)cc1,-4,45,-2
C[C@H](CO)N1C[C@H](C)[C@H](CN(C)S(=O)(=O)c2ccc(Cl)cc2)Oc2ccc(NC(=O)Nc3ccc4c(c3)OCO4)cc2CC1=O,-2,126*,43
O=C(Nc1cccc(C(F)(F)F)c1)NC1CC(=O)N(Cc2ccccc2)C1 (centres undefined),/,/,-7
N=C1S/C(=C/c2ccccc2)C(=O)N1c1nonc1N,-7,28,46
C[C@H]1CN([C@@H](C)CO)C(=O)Cc2cc(NC(=O)Nc3ccc(F)cc3)ccc2O[C@@H]1CN(C)CC1CCCCC1,1,99*,9
Cc1noc(C)c1S(=O)(=O)Nc1ccc2c(c1)CC(=O)N([C@@H](C)CO)C[C@H](C)[C@H](CN(C)CC1CCCCC1)O2,1,15,0
Cc1ccc(S(=O)(=O)Nc2ccc3c(c2)C(=O)N([C@@H](C)CO)C[C@@H](C)[C@@H](CN(C)Cc2ccc(C(F)(F)F)cc2)O3)cc1,-1,98*,5
C[C@@H]1CN([C@H](C)CO)C(=O)c2cc(NC(=O)Nc3ccc4c(c3)OCO4)ccc2O[C@@H]1CN(C)Cc1ccc(C(=O)Nc2ccccc2N)cc1,-1,?,-7
C[C@@H]1CN([C@H](C)CO)C(=O)Cc2cc(NC(=O)CCC(F)(F)F)ccc2O[C@H]1CN(C)Cc1ccccc1,1,-5,5
C=CCC1C(=O)N(S(=O)(=O)c2ccc(Cl)cc2)N=C1CCC (centres undefined),-5,110*,25
C[C@H]1CN([C@@H](C)CO)C(=O)Cc2cc(NC(=O)Nc3ccc(C(F)(F)F)cc3)ccc2O[C@@H]1CN(C)Cc1ccc(Oc2ccccc2)cc1,/,43,7
Cc1ccc(S(=O)(=O)Nc2ccc3c(c2)C(=O)N([C@H](C)CO)C[C@H](C)[C@@H](CN(C)S(=O)(=O)c2ccccc2)OCCCC[C@@H](C)O3)cc1,/,20,137*
Cc1ccc(S(=O)(=O)N(C)C[C@@H]2OCCCC[C@@H](C)Oc3ccc(NC(=O)Nc4ccc(C(F)(F)F)cc4)cc3C(=O)N([C@H](C)CO)C[C@@H]2C)cc1,-3,53,10
CC1CCCCC1NC(=O)c1cc(-c2cccs2)nc2ccccc12 (centres undefined),/,/,5
COc1ccc(CCNC(=O)C2CC2(c2ccc(C)cc2)c2ccc(C)cc2)cc1OC (centres undefined),/,/,15
COCCOC(=O)N1C(=O)[C@@]2(c3cc(C#CCCO)ccc31)[C@H](C(=O)N1CCc3cc(OC)c(OC)cc3C1)[C@H]1C(=O)O[C@H](c3ccccc3)[C@H](c3ccccc3)N1[C@@H]2c1ccccc1OCCO,/,/,52
C[C@H](CO)N1C[C@H](C)[C@H](CN(C)CC2CC2)Oc2ccc(NS(=O)(=O)c3ccc(Cl)cc3)cc2CC1=O,2,35,8
CCOc1ccc(N2C(=O)CC(SCc3nc4ccccc4[nH]3)C2=O)cc1 (centres undefined),/,-9,/
Cc1cc(NC(=O)C(C)Sc2nc(-c3ccccc3)cc(C(F)(F)F)n2)no1 (centres undefined),/,/,-9
Cc1noc(C)c1NC(=O)Nc1ccc2c(c1)CC(=O)N([C@@H](C)CO)C[C@H](C)[C@H](CN(C)Cc1ccc(Oc3ccccc3)cc1)O2,-2,100*,25
